Drawing on PubChem BioAssay (NCI), this text covers growth inhibition for nine molecules.

Experiment [1] is described as follows: NCI Yeast Anticancer Drug Screen. Data for the rad50 strain (AID 155).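 Further: 0% = growth of vehicle-only cultures of the same strain.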 To be noted: S. cerevisiae rad50 strain growth inhibition, active compounds read high. The gist of the method: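 Relative growth inhibition (compound vs vehicle) was measured in yeast with a defined repair-gene alteration.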
Experiment [2] can be described thus: NCI Yeast Anticancer Drug Screen. Data for the mec2-1 strain (AID 157). To be noted: S. cerevisiae mec2-1 strain, active compounds read high. In a few lines: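 Cells of the genetically defined mec2-1 yeast strain are incubated with test compound. Inhibition of growth is calculated against vehicle-treated controls.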
Experiment [3] is described as follows: NCI Yeast Anticancer Drug Screen. Data for the sgs1 mgt1 strain (AID 161).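 Further: 0% = growth of cultures given vehicle only.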 To be noted: S. cerevisiae sgs1 mgt1 strain, active compounds read high. In a few lines:
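Inhibition of yeast growth, normalised to vehicle-treated controls, is reported for a strain bearing genetic alterations in DNA damage repair.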

Experiment [4] can be described thus: NCI Yeast Anticancer Drug Screen. Data for the cln2 rad14 strain (AID 165).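 Further: 0% = growth equal to vehicle treated cultures.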 To be noted: S. cerevisiae cln2 rad14 strain, active compounds read high. The gist of the method: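 The screen exposed genetically defined yeast (cln2 rad14) to test compounds and scored growth inhibition relative to vehicle-treated controls.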
Experiment [5] can be described thus: NCI Yeast Anticancer Drug Screen. Data for the bub3 strain (AID 167). To be noted: S. cerevisiae bub3 mutant strain, active compounds read high. In a few lines: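 Screening used yeast with an engineered genetic alteration affecting cell cycle control. Compound-exposed cultures were compared with vehicle cultures, and reduced growth was taken as inhibition.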
Experiment [6] in a line: NCI Yeast Anticancer Drug Screen. Data for the mlh1 rad18 strain (AID 175). To be noted: S. cerevisiae mlh1 rad18 strain growth inhibition, active compounds read high. In a few lines: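 Compound-treated yeast growth, normalised to vehicle controls. Strain bears defined DNA repair mutations.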
Setting [7] is: at 5.0 µM (retest, dose inferred, filed as 0.5).
Setting [8] is: at 50.0 µM (retest, dose inferred, filed as 5.0).

The structures appear in SMILES notation. Compounds without any hit were thinned out: in the full panel of roughly 79,000, 15% have a hit. Values without a mark were called inactive. Activity calls are given as the source filed them. No stated cut-off is given here; in the data, active means growth inhibition above about 70%; inactive means the rest.

As for `O=C(c1ccccc1)C(C(=O)c1ccccc1)c1ccc2ccccc2n1`, the growth inhibition was 0% in experiment [1] (setting [7]); 1% in experiment [1] (setting [8]); 19.2% in experiment [1] (at 50.0 µM); 1% in experiment [2] (setting [7]); -4% in experiment [2] (setting [8]); 2.75% in experiment [2] (at 50.0 µM). In addition, the growth inhibition in experiment [3] (setting [7]) is -2%; in experiment [3] (setting [8]), -1%; in experiment [3] (at 50.0 µM), 63.5%; in experiment [4] (setting [7]) it was -2%; in experiment [4] (setting [8]), 1%; in experiment [4] (at 50.0 µM), 9.75%. Further, the growth inhibition in experiment [5] (setting [7]) was 1%; in experiment [5] (setting [8]), -4%; in experiment [5] (at 50.0 µM) it was 19.1%; in experiment [6] (setting [7]), -2%; in experiment [6] (setting [8]), -3%; in experiment [6] (at 50.0 µM), 22.9%.

Consider `CC(=O)N=C1N(/C=C2\C(=O)Oc3ccccc3C2=O)C(=O)/C(=C/c2ccc(Cl)cc2Cl)N1C`, for which the growth inhibition in experiment [1] (setting [7]) was 1%; in experiment [1] (setting [8]), 92% (active); in experiment [1] (at 50.0 µM), 91.8% (active); in experiment [2] (setting [7]) it was 11%; in experiment [2] (setting [8]) it was 96% (active); in experiment [2] (at 50.0 µM) it was 95% (active). For the same molecule, the growth inhibition in experiment [3] (setting [7]) was 7%; in experiment [3] (setting [8]), 90% (active); in experiment [3] (at 50.0 µM), 94.2% (active); in experiment [4] (setting [7]), -3%; in experiment [4] (setting [8]), 91% (active); in experiment [4] (at 50.0 µM) it was 89.8% (active). In addition, the growth inhibition was 23% in experiment [5] (setting [7]); 87% (active) in experiment [5] (setting [8]); 93.4% (active) in experiment [5] (at 50.0 µM); -4% in experiment [6] (setting [7]); 91% (active) in experiment [6] (setting [8]); 91.6% (active) in experiment [6] (at 50.0 µM).

As for `CNC(=O)OCCC(OC(=O)NC)C1CCC2C3CC=C4CC(OC(=O)NC)CCC4(C)C3CCC12C` (configuration not stated), the growth inhibition was 85% (active) in experiment [1] (setting [7]); 94% (active) in experiment [1] (setting [8]); 6.5% in experiment [1] (at 50.0 µM); 52% in experiment [2] (setting [7]); 94% (active) in experiment [2] (setting [8]); -1.8% in experiment [2] (at 50.0 µM). The growth inhibition in experiment [3] (setting [7]) was 77% (active); in experiment [3] (setting [8]), 96% (active); in experiment [3] (at 50.0 µM) it was 2.6%; in experiment [4] (setting [7]), 72% (active); in experiment [4] (setting [8]), 89% (active); in experiment [4] (at 50.0 µM), -6.45%. The growth inhibition in experiment [5] (setting [7]) is 73% (active); in experiment [5] (setting [8]) it was 94% (active); in experiment [5] (at 50.0 µM), -1.8%; in experiment [6] (setting [7]) it was 88% (active); in experiment [6] (setting [8]), 91% (active); in experiment [6] (at 50.0 µM) it was 34.5%.

Consider `CCNc1cc(N)[n+](CC)c2n[nH]c(/N=C/c3cc(Cl)cc(Cl)c3O)c12`, for which the growth inhibition is 37% in experiment [1] (setting [7]); 80% (active) in experiment [1] (setting [8]); 88% (active) in experiment [1] (at 50.0 µM); 26% in experiment [2] (setting [7]); 77% (active) in experiment [2] (setting [8]); 87.5% (active) in experiment [2] (at 50.0 µM). The growth inhibition was 41% in experiment [3] (setting [7]); 98% (active) in experiment [3] (setting [8]); 89.8% (active) in experiment [3] (at 50.0 µM); 63% in experiment [4] (setting [7]); 98% (active) in experiment [4] (setting [8]); 79.9% (active) in experiment [4] (at 50.0 µM). The growth inhibition in experiment [5] (setting [7]) is 87% (active); in experiment [5] (setting [8]), 97% (active); in experiment [5] (at 50.0 µM) it was 90.3% (active); in experiment [6] (setting [7]), 37%; in experiment [6] (setting [8]), 78% (active); in experiment [6] (at 50.0 µM), 88.2% (active).

As for `Nc1ccc2nc(Nc3ccc(F)cc3)cnc2c1`, the growth inhibition is -11% in experiment [1] (setting [7]); 63% in experiment [1] (setting [8]); 63.5% in experiment [1] (at 50.0 µM); -9% in experiment [2] (setting [7]); 27% in experiment [2] (setting [8]); 15.4% in experiment [2] (at 50.0 µM). Also, the growth inhibition is -18% in experiment [3] (setting [7]); 36% in experiment [3] (setting [8]); 56% in experiment [3] (at 50.0 µM); 17% in experiment [4] (setting [7]); 49% in experiment [4] (setting [8]); 28.9% in experiment [4] (at 50.0 µM). For the same molecule, the growth inhibition was 7% in experiment [5] (setting [7]); 73% (active) in experiment [5] (setting [8]); 60% in experiment [5] (at 50.0 µM); 7% in experiment [6] (setting [7]); 77% (active) in experiment [6] (setting [8]); 65.2% in experiment [6] (at 50.0 µM).

For `CC(C)=CCC/C(C)=C/CC/C(C)=C/CC/C=C(\C)CC/C=C(\C)CCC[N+](C)(C)[O-]`, the growth inhibition is 14% in experiment [1] (setting [7]); 90% (active) in experiment [1] (setting [8]); 98.9% (active) in experiment [1] (at 50.0 µM); 17% in experiment [2] (setting [7]); 91% (active) in experiment [2] (setting [8]); 99.4% (active) in experiment [2] (at 50.0 µM). The growth inhibition in experiment [3] (setting [7]) is 46%; in experiment [3] (setting [8]), 94% (active); in experiment [3] (at 50.0 µM), 99.2% (active); in experiment [4] (setting [7]), 5%; in experiment [4] (setting [8]), 59%; in experiment [4] (at 50.0 µM), 98.4% (active). For the same molecule, the growth inhibition in experiment [5] (setting [7]) is 16%; in experiment [5] (setting [8]), 95% (active); in experiment [5] (at 50.0 µM), 98.8% (active); in experiment [6] (setting [7]) it was 13%; in experiment [6] (setting [8]) it was 73% (active); in experiment [6] (at 50.0 µM), 99.1% (active).

Regarding `CCN(CC)CCOc1ccc(C(=C2CCCCC2)c2ccc(OCCN(CC)CC)cc2)cc1`, the growth inhibition in experiment [1] (setting [7]) is 34%; in experiment [1] (setting [8]), 34%; in experiment [1] (at 50.0 µM) it was 84.8% (active); in experiment [2] (setting [7]), 31%; in experiment [2] (setting [8]), 31%; in experiment [2] (at 50.0 µM) it was 41%. The growth inhibition in experiment [3] (setting [7]) was 31%; in experiment [3] (setting [8]), 31%; in experiment [3] (at 50.0 µM), 89.1% (active); in experiment [4] (setting [7]), 31%; in experiment [4] (setting [8]) it was 31%; in experiment [4] (at 50.0 µM), 77% (active). For the same molecule, the growth inhibition in experiment [5] (setting [7]) is 31%; in experiment [5] (setting [8]), 31%; in experiment [5] (at 50.0 µM) it was 76.8% (active); in experiment [6] (setting [7]), 28%; in experiment [6] (setting [8]) it was 28%; in experiment [6] (at 50.0 µM) it was 78.5% (active).

As for `COc1ccc(/C=C/C(=N/NC(=O)c2ccccc2)C(C)CN(C)C)cc1` (configuration not stated), the growth inhibition in experiment [1] (setting [7]) is -3%; in experiment [1] (setting [8]), 4%; in experiment [1] (at 50.0 µM) it was 6.15%; in experiment [2] (setting [7]) it was 1%; in experiment [2] (setting [8]), 4%; in experiment [2] (at 50.0 µM), 16.3%. Also, the growth inhibition is 3% in experiment [3] (setting [7]); 2% in experiment [3] (setting [8]); 6.9% in experiment [3] (at 50.0 µM); 1% in experiment [4] (setting [7]); -2% in experiment [4] (setting [8]); 49.2% in experiment [4] (at 50.0 µM). For the same molecule, the growth inhibition is -5% in experiment [5] (setting [7]); -7% in experiment [5] (setting [8]); -8.2% in experiment [5] (at 50.0 µM); -1% in experiment [6] (setting [7]); -64% in experiment [6] (setting [8]); 7.45% in experiment [6] (at 50.0 µM).

Turning to `O=c1cc(/C=C/c2ccccc2)cccc1O`, the growth inhibition was 79% (active) in experiment [1] (setting [7]); 97% (active) in experiment [1] (setting [8]); 97.8% (active) in experiment [1] (at 50.0 µM); 90% (active) in experiment [2] (setting [7]); 96% (active) in experiment [2] (setting [8]); 98.2% (active) in experiment [2] (at 50.0 µM). In addition, the growth inhibition in experiment [3] (setting [7]) is 84% (active); in experiment [3] (setting [8]) it was 99% (active); in experiment [3] (at 50.0 µM), 98.5% (active); in experiment [4] (setting [7]) it was 56%; in experiment [4] (setting [8]), 98% (active); in experiment [4] (at 50.0 µM), 96.9% (active). Moreover, the growth inhibition is 97% (active) in experiment [5] (setting [7]); 93% (active) in experiment [5] (setting [8]); 97.5% (active) in experiment [5] (at 50.0 µM); 58% in experiment [6] (setting [7]); 98% (active) in experiment [6] (setting [8]); 97.9% (active) in experiment [6] (at 50.0 µM).
